Source: PubChem BioAssay (National Center for Advancing Translational Sciences (NCATS))
LASV entry inh: qHTS for Inhibitors of binding or entry into cells for Lassa Virus | Lassa virus pseudotype entry inhibition, cell reporter | Potency, µM (doses to about 37.9 µM), for inactives: top-dose activity change, negative = inhibition, most hits filed as inhibitors | 1.2% of 300,000 active; calls by dose curve; tested in HEK293 cells; also: potency is read from the fitted curve at half-maximal effect; nearly all actives have a fitted effect of over 50% in size
Marburg entry inh: qHTS for inhibitors of binding or entry into cells for Marburg Virus; Marburg virus pseudotyped entry inhibition, cell reporter; Potency, µM (doses to about 37.8 µM), for inactives: at the highest dose activity change, negative = inhibition, usual class: inhibitors; 1.8% of 300,000 active; AID 540276, 2011; calls by dose curve; tested in HEK293 cells; also: potency is read from the fitted curve at half-maximal effect
FMDV antiviral: High Throughput Screening for Foot and Mouth Disease Virus Antivirals; FMDV antiviral cell-based qHTS; Potency, µM (highest dose often 57.9 µM), inactives show at the highest dose activity change, negative = inhibition, actives largely listed as inhibitors; 1.2% of 410,000 active; calls by dose curve; tested in HEK293T cells; also: read-out not given here; potency is read from the fitted curve at half-maximal effect; nearly all actives have a fitted effect of over 45% in size
VACV Venus inh: qHTS for Stage-Specific Inhibitors of Vaccinia Orthopoxvirus: Venus Reporter Primary qHTS; Vaccinia virus Venus reporter expression, fluorescence; Potency, µM (highest dose often 36.5 µM), without a hit: at the highest dose activity change, negative = inhibition, usual class: inhibitors; 0.46% of 330,000 active; AID 720580, 2013; calls by dose curve; tested in A549 cells; also: potency is read from the fitted curve at half-maximal effect; nearly all actives have a fitted effect of over 30% in size
VACV mCherry inh: qHTS for Stage-Specific Inhibitors of Vaccinia Orthopoxvirus: mCherry Reporter Primary qHTS. Vaccinia virus mCherry reporter infection, fluorescence. Potency, µM (top dose mostly 36.5 µM), for inactives: at the top dose activity change, negative = inhibition, most hits filed as inhibitors. 0.63% of 310,000 active. AID 720579, 2013; calls by dose curve; tested in A549 cells; also: potency is read from the fitted curve at half-maximal effect; nearly all actives have a fitted effect of over 35% in size
HCMV inh: qHTS Assay for inhibitors of the human cytomegalovirus (HCMV); HFF cells, HCMV-luciferase reporter, 72 h; stronger effect = lower value; activity change, negative = inhibition, % at 57.5 µM; 4.5% of 410,000 active; AID 1259415, 2018; in the data active = activity change below about -60%; inconclusive = no clear call, values can overlap the other calls; inactive = above about -39%
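Steps: HFFs plated, 16 h 37C; compounds added; HCMV-luciferase added to MOI 1 PFU/cell; 72 h 37C; OneGlo reagent, 5 min room temperature; luminescence read, normalized to controls.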
An asterisk follows results filed as active; i = inactive; ? = inconclusive; . = no result shown; ! = not confirmed by another sample; [ ] = dose if it differs, or a comment. Rows were chosen to be rich in hits. Some 6.5% of all compounds tested hit in one or more screens of this group. % is scaled to controls: 0 for no effect and ±100 for the full control effect.

SMILES	LASV entry inh	Marburg entry inh	FMDV antiviral	VACV Venus inh	VACV mCherry inh	HCMV inh
CC(C)c1ccc(NC(=O)Cn2cc(S(=O)(=O)Cc3ccccc3Cl)c3ccccc32)cc1	?	.	-17%	-30%	?	0
O=C(Nc1ccc(Cl)cc1)N[C@H]1CC[C@@]23CCCN2C(=O)CCC[C@H]3C1Cc1ccccc1 (some centres not stated)	.	.	.	.	.	16
O=C(NCC1CCC2(CCN(Cc3cccn3-c3ccc(Cl)cn3)CC2)O1)c1ccccc1 (configuration not stated)	.	.	-18%	-1%	-9%	.
CN1C(=O)C(Cc2nc3ccccc3c(=O)n2-c2ccccc2)c2ccccc21 (configuration not stated)	5%	-3%	-15%	.	.	-23
Clc1ccc(-n2cccc2CN2CCc3nnc(Cc4ccccc4)n3CC2)nc1	.	.	-13%	-11%	i	.
CC(=O)C1CCC2C3CCC4CC(O)CCC4(C)C3CCC12C (configuration not stated)	.	.	?	-18%	-3%	-4
NC(CSC(c1ccccc1)(c1ccccc1)c1ccccc1)C(=O)O (configuration not stated)	-25%[46.1 µM]	-28%	-10%	-25%	?	31
COc1cccc(NC(=O)/C=C/c2ccco2)c1	-19%	?	38%	1%	i	16
CCOc1cc(/C=N/n2nnnc2N)ccc1OCc1c(C)no[n+]1[O-]	0%	-7%	?	?	?	-20
Cc1cccc(-c2nc(SCC(=O)Nc3cccc(C(F)(F)F)c3)n3[nH]c(=O)cc3n2)c1	-2%[46.1 µM]	.	7%	-4%	i	13
O=C(c1ccccc1F)N1CC(=O)N2[C@@H](CO)[C@H](c3ccc(Br)cc3)[C@@H]2C1	.	.	.	.	.	14
CSc1sc(C(=O)O)c2c1C(=O)CC(C)(C)C2	.	.	-8%	.	.	14
Cc1cc(Sc2ccc([N+](=O)[O-])cn2)ccc1Br	1%	?	-12%	-10%	-12%	-34
C=CCNC(=S)N1CCN(Cc2ccc3c(c2)OCO3)CC1	.	.	-7%	.	.	-98*
Cc1ccc(CNC(=O)CN2CCC(C(N)=O)CC2)cc1	-12%	8%	15%	.	.	79
CCOC(=O)CSc1nc2ccccc2n2c(C)nnc12	?	-5%[46.1 µM]	-11%	-11%	0%	13
Cc1ccnn1CC(=O)N1CCOc2c(cc(-c3csc4ccccc34)cc2OC2CCOC2)C1 (configuration not stated)	.	.	0%	-2%	-7%	.
O=C(CCCSc1nc2ccccc2[nH]1)N1CCN(c2ccc([N+](=O)[O-])cc2)CC1	-1%	2%	18µM*	-20%	i	-27
COc1cc(/C=C(/NC(=O)c2ccccc2)C(=O)Nc2ccc(O)cc2)c([N+](=O)[O-])cc1OC	?	-14%	0%	-4%	-9%	-73*
COc1cccc(/C=N/NC(=O)c2cnccn2)c1O	.	.	13%	-5%	4.5µM*	17
CCCCc1nc(NCCNC(=O)c2ccccc2)c(C#N)c2c1CSC(C)(C)C2	?	?	?	?	.	-104*
COc1ccc(/C=C/C(O)=C2/C(=O)N(C)C3(C)CC2c2ccccc2O3)cc1 (configuration not stated)	?	8.2µM*	14µM*	.	.	-85*
COc1ccc(N2CCN(C(=O)C3CCN(S(=O)(=O)c4cn(C)cn4)CC3)CC2)cc1	-9%[46.1 µM]	.	-10%	-8%	-11%	-72*
CN(C)CCCN(C(=O)CCS(=O)(=O)c1ccccc1)c1nc2cc3c(cc2s1)OCO3	?	?	28µM*	10µM*	?	-113*
CC(CCN1C(Nc2ccccc2)=NC[C@@H]1Cc1ccccc1)c1ccccc1 (some centres not stated)	.	.	-7%	-13%	?	-61*
SMILES	LASV entry inh	Marburg entry inh	FMDV antiviral	VACV Venus inh	VACV mCherry inh	HCMV inh
Cc1ccccc1NS(=O)(=O)c1ccc(C(=O)NCC(C)(C)N2CCOCC2)cc1	-15%[46.1 µM]	-19%	-29%	-17%	-3%	-67*
CC(C)N(C(=O)[C@H]1C[C@H](CC(=O)NCC23CC4CC(CC(C4)C2)C3)C(=O)N2CCc3c([nH]c4cc(-c5ccco5)ccc34)[C@]12C)C(C)C	.	.	-26%	?	28µM*	-21
COc1ccccc1C1=NOC(COc2ccc3c(C)cc(=O)oc3c2)C1 (configuration not stated)	?	?	-10%	-29%	-13%	-95*
CN(C)S(=O)(=O)Oc1cccc(C(=O)Nc2ccc(Cl)cc2)c1	15µM*	?	-29%	.	.	-29
COc1ccc(CN2C[C@H](Sc3nc4ccccc4[nH]3)C[C@H]2C(=O)N2CCCN(C)CC2)cc1C	.	.	-12%	14%	2%	.
CCCN(CCC)C(=O)c1cc2c(=O)n3cccc(C)c3nc2n1C	15%[46.1 µM]	.	-13%	-11%	i	-30
COC(=O)C[C@H]1CC[C@@H](NC(=O)Nc2c(C)noc2C)[C@@H](CO)O1	.	.	-11%	29%	-2%	-65*
Cc1ccccc1NC(=O)/C(=C/c1ccco1)c1ccccc1	-7%	-23%	0%	-7%	-25%	-104*
Cc1ccc(C(=O)NCCSC(C)(C)C)cc1	10µM*	8.9µM*	-21%	-19%	.	149
O=C(O)c1cccc2c(/C=N/Nc3ccccn3)c[nH]c12	.	.	-3%	.	.	.
COc1ccc2oc(=O)c(C(=O)N3CCN(c4ccccc4C)CC3)cc2c1	?	?	82%	-9%	i	?
COc1ccccc1N(C)C	.	.	.	-13%	i	.
CCN1CCN(CCNC(=O)CCCn2nc(C)c3c(C)n(-c4ccc(C)cc4)nc3c2=O)CC1	21%[46.1 µM]	?	-2%	?	?	-67*
CC(=O)N1CCCc2cc(S(=O)(=O)N(C)CC(=O)Nc3cccc(C)c3C)ccc21	-1%[46.1 µM]	.	-28%	-22%	-14%	-13
Cc1cc([N+](=O)[O-])nn1Cc1ccc(C(=O)N/N=C/c2ccc(O)cc2O)cc1	3.5µM*	7.3µM*	-17%	?	?	?
COc1cc(OC)c(C(=O)N/N=C/c2ccoc2)cc1OC	26%[46.1 µM]	-4%[46.1 µM]	3%	4%	0%	-69*
O=C(NC(Nc1nc2ccc([N+](=O)[O-])cc2s1)(C(F)(F)F)C(F)(F)F)c1cccnc1	?	?	2.8µM*	.	.	-102*
O=C(CCSCc1ccccc1F)N1CCN(c2ccc(F)cc2)CC1	-10%[46.1 µM]	.	-11%	-3%	-4%	15
CCOC(=O)N1CCN(C(=O)CCl)CC1	?	?	?	3.2µM*	2.2µM*	-27
